We go through 40 molecules from PubChem BioAssay (NCI).

Compounds without any hit were thinned out: in the full panel of roughly 83,000, 20% have a hit.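 Values shown are percent growth following 48 h exposure of cells in 96-well plates to a single concentration of compound; below 10 was considered active.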 A number with no mark means an inactive call. The source made the active and inactive calls.

The test concerns M14 melanoma. Nature of the test: NCI-60 one-dose screen, 48 h (100 = growth as untreated, 0 = no growth, -100 = all killed). The note with it: 10 µM unless noted. As for the experimental part: Growth inhibition of the M14 human tumor cell line is measured as a screen for anti-cancer activity. Cells are grown in 96 well plates and exposed to the test compound for 48 hours. Compounds are tested at a single concentration, which is 10^-5 M for most compounds. The reported endpoint is percent growth (GI% or GIPRCNT), where numbers from 0 - 100% represent growth inhibition, and numbers from -100% - 0 represent cell death. For example, a value of 40 represents 60% growth inhibition. A value of 0 means no net growth occurred over the course of the experiment. A value of -40 indicates 40% of cells at the beginning of the experiment died by the end of the experiment. A value of -100 means all cells are dead at the end of the experiment.
NCI-60 Human Tumor Cell Lines Screen was performed using the standard one-dose NCI protocol, which is described in more detail at https://dtp.cancer.gov/discovery_development/nci-60/default.htm.
Compounds with GIPRCNT values below 10 were considered active. Activity score was based on GIPRCNT using the following formula: […]
Score is 0 for GIPRCNT values of 100 or above, 50 for GIPRCNT values of 0, and 100 for GIPRCNT values of -100.
Turning to `CC(=O)Nc1cccc(Nc2nc(N[C@H](C)c3ccccc3)c3ccccc3n2)c1`, the growth was 58.7%.
For `CC(C)(C)CC(C)(C)n1nnnc1C(Nc1nccs1)c1cc2cccc3ccc4cccc1c4c32` (stereo not given) the value was 111%; for `O=C(CSc1nc2ccccc2c(=O)n1-c1ccccc1)Nc1cccc(C(=O)/C=C/c2ccccc2)c1`, 97.5%; for `Cc1ccc2c(c1)C(=O)/C(=C/c1cccc(F)c1)S2`, 109%.
For `CCC(NC(c1cc2cccc3ccc4cccc1c4c32)c1nnnn1C(C)(C)C)C1CCCCC1` (stereo not given), the growth is 80.5%.
The value for `CC(C)(C)c1ccc(C(=O)Nc2sc3c(c2C(N)=O)CC/C(=N\O)C3)cc1` was 25%.
The value for `COc1ccc([C@H]2[C@H](O)C(=O)N2c2cc(OC)c(OC)c(OC)c2)cc1F` was 2.83% (active).
The value for `O=C(CSc1nc2ccccc2c(=O)n1-c1ccccc1)Nc1cccc(C(=O)/C=C/c2ccccc2Cl)c1` was 103%.
With `CCN(CC)CCn1c2ccc(O)cc2c2sc3cc(OC)ccc3c(=O)c21`, the growth is 0.234% (active).
For `C=C(C)[C@@H]1CC[C@]2(COCCCNCCC#N)CC[C@]3(C)[C@H](CC[C@@H]4[C@@]5(C)CC[C@H](OCCCNCCC#N)C(C)(C)[C@@H]5CC[C@]43C)[C@@H]12` the value was 75.3%.
For `Cc1ccc(C(=O)NN2C(=O)/C(=C/C=C/c3ccco3)SC2=S)cc1` the value was 99.8%; for `Cc1cc2ncc(-c3cc4ccccc4c(N4CCN(C)CC4)n3)nc2cc1C`, -85.7% (active); for `Cc1ccc(S(=O)(=O)N(CC[C@@H]2C[C@H]2c2cc3ccccc3o2)S(=O)(=O)c2ccc(C)cc2)cc1`, 99%.
Consider `O=C1C(c2ccccc2)=C(N2CCc3ccccc32)OC1(Cl)Cl`, for which the growth was 62.2%.
For `O=C(Cn1cc[n+](CC(=O)c2ccc(-c3ccccc3)cc2)c1)Nc1cccc2cccnc12` the value was 85%.
The value for `O=c1c2ccccc2nc(COc2ccccc2)n1NS(=O)(=O)c1ccc(Cl)cc1` was 74.2%.
`CNc1ncc2cc(-c3ccc(-c4ncccc4F)cc3Cl)c(=O)n(CC3OCC(N)CO3)c2n1` (stereo not given): the growth was 87.9%.
Turning to `C[C@@H](Nc1c(C#N)cnc2ccc(-c3cnc(Cl)c(NS(C)(=O)=O)c3)cc12)c1ccccc1`, the growth was 4.3% (active).
For `O=C(CSc1nnc(-c2ccc(Cl)cc2)n1-c1ccccc1)Nc1cccc(Cl)c1` the value was 72.8%; for `CCCn1cnc2c(c1=N)C(c1ccc(OC)cc1)c1sc3c(C)cccc3c1O2` (stereo not given), 2.53% (active).
For `COc1cc(-c2nc3sccn3c2-c2ccnc(S(C)(=O)=O)n2)ccc1F` the value was 97.9%; for `CC1(COc2ccc3ncc(C#Cc4cncc(C(=O)Nc5cccc(C(F)(F)F)c5)c4)n3n2)COC1`, 78%.
Consider `CS(=O)(=O)Nc1cc(-c2ccc3ncc(C#N)c(NCc4ccccc4)c3c2)cnc1Cl`, for which the growth is -9.52% (active).
The value for `O=C1[C@H]2Cc3c([nH]c4ccccc34)[C@@H](c3ccc(Br)cc3)N2C(=O)CN1C1CCN(CC2CCCCC2)CC1` was -77.2% (active).
The value for `CCNC(=O)N1CCc2cc(OC)c(OCCc3ccc(OC)c(N)c3)cc2C1c1cc(C)c(C)cc1C` (stereo not given) was 27.9%.
For the molecule `Cc1ccc2sc3c(c2c1)OC(N)=C(C#N)C3c1cccc(F)c1` (stereo not given), the growth is 0.753% (active).
The value for `c1n[nH]cc1-c1nc2ccc3[nH]ncc3c2c2c1CCCC2` was 7.13% (active); that for `COc1cc(OC)cc(C(=O)Nc2sc3c(c2C(N)=O)CCC(=O)C3)c1` was 22.9%.
The value for `Cc1cccc2c3c(sc12)C(c1ccc(F)cc1)C(C#N)=C(/N=C/c1ccc(Cl)cc1)O3` (stereo not given) was -3.44% (active); that for `O=C(Nc1nonc1-c1ccccc1)c1ccc(C(F)(F)F)cc1` was 71.1%; that for `CCCn1cnc2c(c1=N)C(c1ccc(OC)cc1)c1sc3c(CC)cccc3c1O2` (stereo not given) was 2.9% (active).
The value for `C[C@@H]1C[C@H]2C(=O)O[C@@H](C)C(NC(=O)[C@H](Cc3cc(F)cc(F)c3)NC(=O)Nc3ccc(C4CC4)cc3F)C(=O)N3CCC[C@H]3C(=O)N3CCCC[C@H]3C(=O)N[C@@H](CO)C(=O)N2C1` (stereo not given in full) was 27.4%; that for `N#Cc1c(-c2cccs2)cc(-c2cnccn2)nc1SCC(=O)Nc1ccc(Br)cc1` was 91.7%; that for `CC1(C)[C@@H](O)CC[C@]2(C)[C@H]3CC[C@@H]4[C@H]5[C@H](C(=O)/C=C\c6ccc([N+](=O)[O-])cc6)CC[C@]5(O)CC[C@@]4(C)[C@]3(C)CC[C@@H]12` was 42.6%.
As for `C=C(C=O)[C@@H]1CC[C@]2(CO)CC[C@]3(C)[C@H](CC[C@@H]4[C@@]5(C)CCCNC(C)(C)[C@@H]5CC[C@]43C)[C@@H]12`, the growth is 61.3%.
As to `CC(=O)C1=C(C)NC(NNC(N)=S)=NC1c1ccccc1` (stereo not given), the growth is 92.9%.
`C#CC(=O)N(c1ccc(OC)cc1OC)C(C(=O)NCC(=O)OCC)c1cccs1` (stereo not given): the growth is 80.9%.
The value for `O=C1CCCC2=C1C(c1c[nH]c3ccc(Br)cc13)Cc1cc(Br)ccc1N2` (stereo not given) was 13.1%; that for `CC(C)(C)n1nnnc1C(Nc1cccc2c1OCO2)c1cc2cccc3ccc4cccc1c4c32` (stereo not given) was 97.8%.
Regarding `CCc1cccc2c3c(sc12)C(c1ccc(OC)cc1)C(C#N)=C(/N=C/c1ccc(Cl)cc1)O3` (stereo not given), the growth was 4.74% (active).
